# According to PubChem BioAssay (NCI):
# This is part of a sample that, as a whole, favours compounds with a hit. Of some 83,000 tested, about 20% had one in any assay.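 Step 1: grow cells in 96-well plates. Step 2: add test compound at a single concentration. Step 3: incubate 48 h. Step 4: record percent growth.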 Unmarked numbers belong to inactive results. Calls of active or inactive are those of the source. Rule for the calls: active = growth percent below 10; inactive = the rest.
# Tests used:
# Test in all cases: NCI-60 one-dose screen, 48 h (100 = growth as untreated, 0 = no growth, -100 = all killed)
# NCI-H23 lung = conditions: 10 µM unless noted
# NCI-H322M lung = conditions: 10 µM unless noted
# HOP-62 NSCLC = conditions: 10 µM unless noted
# NCI-H460 lung = conditions: 10 µM unless noted
# HOP-92 NSCLC = conditions: 10 µM unless noted
# NCI-H522 lung = conditions: 10 µM unless noted
# A549/ATCC NSCLC = conditions: 10 µM unless noted
# 786-0 renal = conditions: 10 µM unless noted
# COLO 205 colon = conditions: 10 µM unless noted
# DU-145 prostate = conditions: 10 µM unless noted
# K-562 leukemia = conditions: 10 µM unless noted
# MALME-3M melanoma = conditions: 10 µM unless noted
# MDA-MB-231 breast = conditions: 10 µM unless noted
# RXF 393 renal = conditions: 10 µM unless noted
# SF-268 CNS = conditions: 10 µM unless noted
# SF-295 CNS = conditions: 10 µM unless noted
# SF-539 CNS = conditions: 10 µM unless noted
# UACC-257 melanoma = conditions: 10 µM
# M14 melanoma = conditions: 10 µM unless noted
SMILES,growth (NCI-H23 lung),growth (NCI-H322M lung),growth (HOP-62 NSCLC),growth (NCI-H460 lung),growth (HOP-92 NSCLC),growth (NCI-H522 lung),growth (A549/ATCC NSCLC),growth (786-0 renal),growth (COLO 205 colon),growth (DU-145 prostate),growth (K-562 leukemia),growth (MALME-3M melanoma),growth (MDA-MB-231 breast),growth (RXF 393 renal),growth (SF-268 CNS),growth (SF-295 CNS),growth (SF-539 CNS),growth (UACC-257 melanoma) [%],growth (M14 melanoma)
COc1cc2nc(N3CCC[C@@H](NC4=CC(=O)c5ccccc5C4=O)C3)nc(N)c2cc1OC,87.2%,-65.3% (active),94.5%,-72.9% (active),84.8%,94.3%,-74.6% (active),94.7%,-71.8% (active),-53.8% (active),-47.1% (active),94.8%,-71.2% (active),-76.3% (active),-47.4% (active),-89% (active),-99.9% (active),95.3,96.3%
COc1ccc(/C=C/C(=O)c2ccc(B(O)O)cc2)cc1O,88%,96.3%,89.8%,73.2%,52.4%,85.6%,66.3%,84.9%,101%,75.6%,24.6%,,90.8%,81.4%,81.6%,98.5%,71.3%,94.3,74.1%
O=c1oc2cc(OS(=O)(=O)c3ccc(F)cc3)ccc2c2c1CCCCC2,66.1%,90.4%,96.4%,65.5%,60%,49.8%,55.9%,76.2%,24.4%,78.7%,31.6%,83.5%,90.5%,,86.8%,63.4%,78.6%,62.1,69.4%
CC/C=C\C/C=C\C[C@H](O)C/C=C1/C(=O)C=C[C@H]1C/C=C\CCC(=O)OC,54.3% [8.25 µM],90.2% [8.25 µM],37.6% [8.25 µM],90.2% [8.25 µM],58.6% [8.25 µM],-30.8% [8.25 µM] (active),53.4% [8.25 µM],44.7% [8.25 µM],0.861% [8.25 µM] (active),46% [8.25 µM],5.45% [8.25 µM] (active),41.6% [8.25 µM],21% [8.25 µM],21.3% [8.25 µM],20.6% [8.25 µM],82.4% [8.25 µM],17% [8.25 µM],,12.7% [8.25 µM]
CC(=O)/C=C/c1cc2cc(Cl)ccc2[nH]c1=O,87.5%,90.5%,68%,78.5%,94.5%,75.2%,,74.5%,98.8%,69.8%,50.5%,97.2%,84%,79.1%,81.2%,96.9%,85.4%,,91.2%
O=S(=O)(NCCCNc1cc(-c2cn(-c3ccccc3)nc2-c2cccc(O)c2)ccn1)c1ccc(Cl)cc1,33.1%,25.2%,29.1%,10.9%,-6.58% (active),20.2%,18.8%,-11.8% (active),-68.5% (active),39.9%,-8.45% (active),-19.3% (active),-17.3% (active),14.9%,30.6%,-47.9% (active),21.6%,,8.6% (active)
